This note sets out measurements from PubChem BioAssay (Tox21).

Assay [1] can be described thus: qHTS assay to identify small molecule antagonists of the thyroid receptor (TR) signaling pathway - cell viability counter screen (AID 743064). Note: nearly all actives have a fitted effect of over 50% in size. Note: potency is the fitted concentration of half-maximal effect. An outline of the steps:
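Viability of T3-stimulated (1 nM final) GH3.TRE-Luc cells is measured by CellTiter-Fluor fluorescence after 23.5 h compound exposure at 37 °C plus 30 min reagent incubation.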
A general note: In qHTS, concentration-response curves come from the screen itself.

The nature of assay [2]: qHTS assay to identify small molecule antagonists of the thyroid receptor (TR) signaling pathway (AID 743065). Note: nearly all actives have a fitted effect of over 55% in size. Note: potency is the fitted concentration of half-maximal effect. An outline of the steps: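 GH3.TRE-Luc rat pituitary cells (two TREs driving luciferase) were dosed with compound, then stimulated with 1 nM T3 (final) for 23.5 h at 37 C. ONE-Glo luminescence was the read-out, with CellTiter-Fluor fluorescence as the cytotoxicity counter-screen.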

Assay [3] concerns thyroid hormone receptor (rat, GH3 cells). The assay is described as follows: qHTS assay to identify small molecule agonists of the thyroid receptor (TR) signaling pathway (AID 743066; calls by dose curve; note: potency is the fitted concentration of half-maximal effect).
Assay [4] in a line: qHTS assay to identify small molecule antagonists of the estrogen receptor alpha (ER-alpha) signaling pathway - cell viability counter screen (AID 743074; calls by dose curve; note: nearly all actives have a fitted effect of over 45% in size; note: potency is the fitted concentration of half-maximal effect).
Assay [5] can be described thus: qHTS assay to identify small molecule antagonists of the estrogen receptor alpha (ER-alpha) signaling pathway using the BG1 cell line - cell viability counter screen (AID 743081).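 Note: compound given together with 17beta-estradiol as the ER stimulus; nearly all actives have a fitted effect of over 45% in size.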 Note: potency is the fitted concentration of half-maximal effect.
A further assay addresses Aromatase (Homo sapiens) (UniProt P11511). The assay is described as follows: qHTS assay to identify aromatase inhibitors (AID 743083). Note: nearly all actives have a fitted effect of over 55% in size. Note: potency is the fitted concentration of half-maximal effect.
Assay [6] can be described thus: qHTS assay to identify aromatase inhibitors - cell viability counter screen (AID 743084).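 Note: cells stimulated with testosterone during compound exposure; nearly all actives have a fitted effect of over 55% in size.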 Note: potency is the fitted concentration of half-maximal effect.
Assay [7] addresses Aryl hydrocarbon receptor (Homo sapiens) (UniProt P35869). The experiment in a line: qHTS assay to identify small molecule that activate the aryl hydrocarbon receptor (AhR) signaling pathway (AID 743085).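 For activation: HG2L7.5c1 human HepG2 liver cells with stably integrated DRE-driven firefly reporter.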 Note: nearly all actives have a fitted effect of over 15% in size. Note: potency is the fitted concentration of half-maximal effect. An outline of the steps:
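A multiplexed format paired cell viability (CellTiter-Fluor fluorescence) with AhR-dependent luciferase output (ONE-Glo luminescence) in the same wells of HepG2 DRE-luc cells after 24 h compound exposure at 37C.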

The nature of assay [8]: qHTS assay to identify small molecule that activate the aryl hydrocarbon receptor (AhR) signaling pathway - cell viability counter screen (AID 743086).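 Note: HepG2 liver cells carrying the AhR DRE luciferase reporter; nearly all actives have a fitted effect of over 45% in size.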 An outline of the steps:
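HepG2-AhR-luc (HG2L7.5c1) cells, 4000/well, treated 24 h at 37 C with compound; viability measured as CellTiter-Fluor fluorescence after 30 min in the same wells as the luciferase read.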

Assay [9] concerns the target Peroxisome proliferator-activated receptor gamma (Homo sapiens) (UniProt P37231). The experiment in a line: qHTS assay to identify small molecule agonists of the peroxisome proliferator-activated receptor gamma (PPARg) signaling pathway (AID 743094; active = well fitted activation curve with a large enough effect in the signal ratio in the repeat runs, not every such curve was filed as active; the % refers to the signal ratio). An outline of the steps:
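Agonism was assessed in a beta-lactamase reporter system, HEK293H cells with a stably integrated UAS-bla construct under PPARg control; the 17 h treatment at 37C preceded a 1 h room-temperature FRET substrate read.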

For assay [10] the target is unchanged. The experiment in a line: qHTS assay to identify small molecule antagonists of the peroxisome proliferator-activated receptor gamma (PPARg) signaling pathway (AID 743191; calls by dose curve; note: nearly all actives have a fitted effect of over 30% in size). An outline of the steps: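 GeneBLAzer PPARg UAS-bla HEK293H cells, 5 h post-plating, exposed to compounds 17 h at 37C. LiveBLAzer B/G FRET substrate added for 1 h at room temperature; beta-lactamase reporter read by fluorescence intensity.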

Assay [11] can be described thus: qHTS assay to identify small molecule antagonists of the peroxisome proliferator-activated receptor gamma (PPARg) signaling pathway - cell viability counter screen (AID 743194). Note: nearly all actives have a fitted effect of over 55% in size. Note: potency is the fitted concentration of half-maximal effect. To be noted: Potency: co-treated with 50 nM rosiglitazone unless noted. An outline of the steps: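 Cytotoxicity counter screen in PPARg-bla HEK293H cells, same wells as reporter assay. Compounds plus 50 nM rosiglitazone (final) for 17 h at 37 C, then viability read by CellTiter-Glo luminescence.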

The nature of assay [12]: qHTS assay for small molecule agonists of the antioxidant response element (ARE) signaling pathway (AID 743202; active = well fitted activation curve with a large enough effect in the signal ratio in the repeat runs, not every such curve was filed as active; the % refers to the signal ratio; note: potency is the fitted concentration of half-maximal effect). An outline of the steps: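 HepG2 ARE-bla cells; 16 h treatment at 37 C; FRET-based beta-lactamase fluorescence read after 2 h substrate incubation at room temperature.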
Assay [13] can be described thus: qHTS assay for small molecule agonists of the antioxidant response element (ARE) signaling pathway - cell viability counter screen (AID 743203; calls by dose curve; note: nearly all actives have a fitted effect of over 55% in size; note: potency is the fitted concentration of half-maximal effect). An outline of the steps: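 ATP content via CellTiter-Glo luminescence served as the viability measure. Cells: ARE-bla HepG2, 2,000 per well. Exposure: 16 hrs, 37C/5% CO2.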
Assay [14] in a line: qHTS assay for small molecule activators of the heat shock response signaling pathway - cell viability counter screen (AID 743209). Note: nearly all actives have a fitted effect of over 50% in size. Note: potency is the fitted concentration of half-maximal effect. An outline of the steps: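 Compounds dissolved in DMSO were added to overnight-plated HSE-bla HeLa cells and left 5 h at 37 C. Cell viability was quantified by luminescence using CellTiter-Glo.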
In assay [15] the target is Estrogen receptor (Homo sapiens) (UniProt P03372). The experiment in a line: qHTS assay to identify small molecule antagonists of the estrogen receptor alpha (ER-alpha) signaling pathway (AID 743069; active = well fitted curve in the direction sought with a large enough effect in the signal ratio in the repeat runs, not every such curve was filed as active; the % refers to the signal ratio). An outline of the steps:
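In this cell-based reporter format, GripTite HEK293 cells harbouring ER-alpha-UAS-bla were grown overnight with 2% charcoal-stripped FBS, dosed with DMSO-dissolved compounds, then challenged with 17beta-estradiol. After 18 hr at 37C, beta-lactamase activity was detected by FRET fluorescence.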

For assay [16] the target is unchanged. The assay is described as follows: qHTS assay to identify small molecule agonists of the estrogen receptor alpha (ER-alpha) signaling pathway (AID 743075; calls by dose curve).
Assay [17] has the same target. The assay is described as follows: qHTS assay to identify small molecule agonists of the estrogen receptor alpha (ER-alpha) signaling pathway using the BG1 cell line (AID 743079). Note: nearly all actives have a fitted effect of over 20% in size. Note: potency is the fitted concentration of half-maximal effect. To be noted: BG1Luc4E2 cells, ERE-luciferase agonist, 22 h; activation: at 70.3 µM (top of the series) unless noted.
The nature of assay [18]: qHTS assay to identify small molecule antagonists of the estrogen receptor alpha (ER-alpha) signaling pathway using the BG1 cell line (AID 743080; calls by dose curve;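 note: BG1 cells stimulated with 17beta-estradiol alongside compound; nearly all actives have a fitted effect of over 25% in size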). An outline of the steps: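 After 5 days in phenol-red-free 10% charcoal-stripped FBS medium, BG1-Luc-4E2 cells were seeded, left 24 h at 37 C, co-treated with compounds and 17beta-estradiol for 21.5 h, then assayed for viability and luciferase.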

Assay [19] can be described thus: qHTS assay for small molecule activators of the heat shock response signaling pathway (AID 743210; active = well fitted activation curve with a large enough effect in the signal ratio in the repeat runs, with a control signal flat, not every such curve was filed as active; the % refers to the signal ratio;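 note: HeLa cells with beta-lactamase reporter driven by heat shock elements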). An outline of the steps: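 Following overnight attachment, HSE-bla HeLa cells received test compounds for 5 h at 37 C; beta-lactamase activity was then detected via FRET substrate fluorescence.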

Where “and” joins values, the source holds several entries; their conditions need not be identical. Equal values may be shown once. Records with an inconclusive call do not appear. Where a structure was tested more than once in an assay, its records may differ in their call. Calls of active or inactive are those of the source. Unless noted, calls come from the whole dose curve; as a rule, active = well fitted curve in the direction sought with a large enough effect in the repeat runs; inconclusive = weak or mixed curves; inactive = no such curve, though single readings can be large; an effect the other way counts as inactive or inconclusive.

Aromatase (Homo sapiens), sequence (P11511 whole entry, looked up): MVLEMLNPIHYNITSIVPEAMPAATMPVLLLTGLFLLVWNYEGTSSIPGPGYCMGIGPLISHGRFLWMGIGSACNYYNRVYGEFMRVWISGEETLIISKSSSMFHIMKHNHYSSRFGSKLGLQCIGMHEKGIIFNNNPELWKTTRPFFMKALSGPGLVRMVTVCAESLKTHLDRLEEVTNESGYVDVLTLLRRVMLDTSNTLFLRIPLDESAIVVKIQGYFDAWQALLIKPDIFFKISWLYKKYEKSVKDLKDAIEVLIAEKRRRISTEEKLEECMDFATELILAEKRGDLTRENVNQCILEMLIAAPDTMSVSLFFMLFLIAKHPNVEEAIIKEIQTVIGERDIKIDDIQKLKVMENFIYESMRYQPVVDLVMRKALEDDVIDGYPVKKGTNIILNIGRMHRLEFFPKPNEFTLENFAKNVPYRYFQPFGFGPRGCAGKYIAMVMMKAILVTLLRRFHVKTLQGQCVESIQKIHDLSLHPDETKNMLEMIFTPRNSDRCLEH
Aryl hydrocarbon receptor (Homo sapiens), sequence (P35869 whole entry, looked up): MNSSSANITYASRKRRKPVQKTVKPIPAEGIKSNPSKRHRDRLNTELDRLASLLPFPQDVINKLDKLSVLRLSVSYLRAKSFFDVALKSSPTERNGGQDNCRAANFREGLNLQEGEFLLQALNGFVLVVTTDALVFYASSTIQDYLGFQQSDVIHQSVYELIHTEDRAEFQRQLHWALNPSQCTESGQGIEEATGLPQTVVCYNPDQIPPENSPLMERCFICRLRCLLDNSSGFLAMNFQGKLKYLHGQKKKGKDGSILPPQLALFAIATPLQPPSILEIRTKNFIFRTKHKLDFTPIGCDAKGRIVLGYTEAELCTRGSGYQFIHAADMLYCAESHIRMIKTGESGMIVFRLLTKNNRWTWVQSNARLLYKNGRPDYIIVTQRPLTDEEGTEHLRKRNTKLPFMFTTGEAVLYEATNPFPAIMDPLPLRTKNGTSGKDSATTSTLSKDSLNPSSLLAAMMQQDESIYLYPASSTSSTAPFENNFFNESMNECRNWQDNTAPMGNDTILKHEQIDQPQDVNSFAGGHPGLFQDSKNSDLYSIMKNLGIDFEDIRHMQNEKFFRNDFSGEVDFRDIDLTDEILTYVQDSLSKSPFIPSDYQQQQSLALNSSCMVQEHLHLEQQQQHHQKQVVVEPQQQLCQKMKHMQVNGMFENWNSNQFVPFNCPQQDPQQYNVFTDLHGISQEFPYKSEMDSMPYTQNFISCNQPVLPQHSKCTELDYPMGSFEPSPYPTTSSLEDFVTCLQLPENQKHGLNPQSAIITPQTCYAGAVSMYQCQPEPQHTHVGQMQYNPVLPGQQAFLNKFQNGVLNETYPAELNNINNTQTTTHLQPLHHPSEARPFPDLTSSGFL
Estrogen receptor (Homo sapiens), sequence (P03372 whole entry, looked up): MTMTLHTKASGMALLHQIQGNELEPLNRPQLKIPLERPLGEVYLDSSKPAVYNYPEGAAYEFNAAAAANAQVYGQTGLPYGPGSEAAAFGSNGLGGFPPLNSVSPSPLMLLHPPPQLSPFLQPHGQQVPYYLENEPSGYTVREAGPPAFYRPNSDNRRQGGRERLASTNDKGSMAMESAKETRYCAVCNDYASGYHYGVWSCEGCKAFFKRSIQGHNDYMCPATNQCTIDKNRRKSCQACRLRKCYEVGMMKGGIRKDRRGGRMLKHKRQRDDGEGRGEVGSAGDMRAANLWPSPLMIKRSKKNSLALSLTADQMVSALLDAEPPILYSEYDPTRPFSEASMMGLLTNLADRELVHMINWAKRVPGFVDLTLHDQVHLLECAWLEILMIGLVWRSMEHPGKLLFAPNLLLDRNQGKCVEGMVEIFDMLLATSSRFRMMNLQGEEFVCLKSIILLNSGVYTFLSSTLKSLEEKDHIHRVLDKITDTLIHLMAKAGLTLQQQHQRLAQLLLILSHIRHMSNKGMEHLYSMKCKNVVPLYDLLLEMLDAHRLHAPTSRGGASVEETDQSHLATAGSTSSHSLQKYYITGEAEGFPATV
Peroxisome proliferator-activated receptor gamma (Homo sapiens), sequence (P37231 whole entry, looked up): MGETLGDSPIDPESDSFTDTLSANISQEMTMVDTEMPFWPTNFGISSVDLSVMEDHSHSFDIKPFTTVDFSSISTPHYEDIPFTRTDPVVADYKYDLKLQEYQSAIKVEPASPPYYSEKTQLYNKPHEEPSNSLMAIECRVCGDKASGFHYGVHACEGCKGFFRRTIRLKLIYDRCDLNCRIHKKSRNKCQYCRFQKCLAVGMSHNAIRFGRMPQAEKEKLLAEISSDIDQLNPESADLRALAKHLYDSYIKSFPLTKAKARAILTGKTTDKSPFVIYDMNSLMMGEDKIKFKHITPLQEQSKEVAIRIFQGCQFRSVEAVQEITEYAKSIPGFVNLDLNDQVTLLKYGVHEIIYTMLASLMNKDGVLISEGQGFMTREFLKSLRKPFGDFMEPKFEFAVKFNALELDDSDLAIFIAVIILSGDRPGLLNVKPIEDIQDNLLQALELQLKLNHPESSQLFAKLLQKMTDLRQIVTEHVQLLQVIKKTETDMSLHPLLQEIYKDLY

Regarding `CCNc1nc(Cl)nc(NC(C)(C)C#N)n1`, the Potency result (in assay [1]; in [2]; in assay [3]; in [4]; in assay [5]; in the assay with Aromatase (Homo sapiens)) was “inactive” throughout. In addition, the Potency entry in assay [6], in assay [7], in [8], in assay [9], in assay [10] and in [11] was “inactive” in each case. Further, the Potency entry in assay [12], in assay [13] and in [14] was “inactive” in each case.

Consider `OCCOCCO`, for which the Potency result in assay [1], in [2], in [3], in assay [15], in assay [16] and in assay [17] was “inactive” in each case. The Potency entry (in [18]; in assay [5]; with Aromatase (Homo sapiens); in assay [6]; in assay [7]; in assay [8]) was “inactive” throughout. In addition, the Potency result in assay [9], in [10], in [11], in assay [12], in assay [13] and in assay [14] was “inactive” throughout.

For `CC(C)Nc1ccc(Nc2ccccc2)cc1`, the Potency in assay [1] was 13.3 µM (active) and 30.6 µM (active); in assay [2] it was 11.9 µM (active) and 30.5 µM (active) and 17.2 µM (active); in assay [4], 48.8 µM (active) and 43.6 µM (active); with Aromatase (Homo sapiens), 13.3 µM (active) and 27.2 µM (active); in assay [6] it was 30.5 µM (active) and 54.5 µM (active); in assay [7], “inactive and 2.17 µM (active)”. Besides, in assay [12], the Potency was 27.3 µM (active). Moreover, the Potency entry in [3], in [16], in assay [5], in assay [13] and in [14] was “inactive” in each case.

Regarding `Brc1ccc(Br)cc1`, the Potency entry (in [1]; in [2]; in [3]; in assay [4]; in assay [5]; with Aromatase (Homo sapiens)) was “inactive” throughout. In addition, the Potency entry in [6], in assay [7], in [8], in [9], in assay [10] and in assay [11] was “inactive” each time. Further, the Potency entry in [12], in assay [13] and in [14] was “inactive” in each case.

For `CCCCCCCCCc1ccc(O)cc1`, the Potency in assay [1] was 39 µM (active); in assay [2] it was 30.9 µM (active); in assay [17], 6.93 µM (active); in the assay with Aromatase (Homo sapiens) it was 49.1 µM (active); in assay [6], 55 µM (active). For the same compound, the Potency result in assay [3], in assay [15], in assay [16], in assay [18], in [5] and in [7] was “inactive” throughout. Further, the Potency entry in [8] and in assay [9] was “inactive” in each case.

On to `CC(C)(c1ccccc1)c1ccc(O)c(C(C)(C)c2ccccc2)c1`, for which the Potency in [1] was 13.6 µM (active) and 12.2 µM (active); in assay [2], 15.2 µM (active) and 13.7 µM (active); in [3], 1.52 µM (active); in assay [4], 54.9 µM (active); in [5], 60.6 µM (active) and inactive; in the assay with Aromatase (Homo sapiens) it was 60.6 µM (active). The Potency in [6] was 48.1 µM (active); in assay [11], 15.3 µM (active) and 19.5 µM (active); in [13] it was 54 µM (active) and 21.7 µM (active); in assay [14], 48.5 µM (active) and 24.5 µM (active). The Potency result in assay [15], in [7] and in assay [8] was “inactive” each time.

Regarding `NC(=O)CN1CCCC1=O`, the Potency result (in [1]; in assay [2]; in [3]; in assay [4]; in assay [5]; with Aromatase (Homo sapiens)) was “inactive” throughout. For the same compound, the Potency entry in [6], in [7], in assay [8], in [9], in assay [10] and in [11] was “inactive” throughout. In addition, the Potency entry in [12], in assay [13], in assay [14] and in assay [19] was “inactive” in each case.

Consider `CCOP(=S)(OCC)OP(=S)(OCC)OCC`, for which the Potency entry (in assay [1]; in assay [2]; in assay [3]; in assay [4]; in [5]; with Aromatase (Homo sapiens)) was “inactive” in each case. The Potency entry in assay [6], in assay [7], in [8], in assay [9], in [10] and in assay [11] was “inactive” in each case. For the same compound, the Potency entry in assay [12], in assay [13], in assay [14] and in assay [19] was “inactive” in each case.

On to `O=P(OCCCl)(OCCCl)OCCCl`, for which the Potency entry (in assay [1]; in assay [2]; in assay [3]; in assay [4]; in assay [5]; with Aromatase (Homo sapiens)) was “inactive” each time. For the same compound, the Potency entry in [6], in [7], in assay [8], in assay [9], in assay [10] and in [11] was “inactive” throughout. Further, the Potency entry in assay [12], in assay [13], in assay [14] and in assay [19] was “inactive” each time.

Consider `Clc1ccccc1-c1nnc(-c2ccccc2Cl)nn1`, for which the Potency result in [1], in [2], in [3], in assay [4], in [16] and in assay [5] was “inactive” throughout. The Potency result (with Aromatase (Homo sapiens); in [6]; in assay [7]; in assay [8]; in assay [9]; in [10]) was “inactive” in each case. The Potency entry in assay [11], in assay [12], in assay [13], in assay [14] and in assay [19] was “inactive” in each case. In addition, the Potency in [17] is 27.1 µM (active) and 43.1 µM (active).

As for `Nc1ccc2ccccc2c1`, the Potency result in assay [1], in assay [2], in assay [3], in [15], in assay [16] and in assay [17] was “inactive” each time. The Potency result (in [5]; with Aromatase (Homo sapiens); in assay [6]; in assay [8]; in [9]; in assay [10]) was “inactive” in each case. Besides, the Potency result in assay [11], in [12], in assay [13], in [14] and in assay [19] was “inactive” throughout. The Potency in assay [7] was 20.9 µM (active) and 27.3 µM (active).

On to `CCOP(=O)(OCC)OCC`, for which the Potency result (in assay [1]; in [2]; in assay [3]; in assay [4]; in assay [5]; in the assay with Aromatase (Homo sapiens)) was “inactive” each time. Further, the Potency entry in [6], in [7], in [8], in assay [9], in assay [10] and in assay [11] was “inactive” throughout. Also, the Potency result in [12], in assay [13], in assay [14] and in assay [19] was “inactive” throughout.

As for `O=S(=O)(O)C(F)(F)C(F)(F)C(F)(F)C(F)(F)C(F)(F)C(F)(F)C(F)(F)C(F)(F)F`, the Potency in assay [1] was 47.2 µM (active); in [2], 51.9 µM (active) and 61.1 µM (active); in assay [13] it was 27.3 µM (active). For the same compound, the Potency entry (in assay [3]; in assay [4]; in assay [5]; in the assay with Aromatase (Homo sapiens); in assay [6]; in [7]) was “inactive” each time. Also, the Potency result in assay [8], in assay [9], in [10], in [11], in [12] and in assay [14] was “inactive” in each case.
